Sampled rows, rich in hits. Any-hit rate of the full collection: about 1.7%.
PTHR1 ag = agonists of human PTHR1 parathyroid hormone receptor | Q03431 | HEK293 GP2 PTHR1 cells, GloSensor cAMP luminescence, 1 h | Potency, µM (titrated, usually from 115 µM), most hits filed as activators | hit rate 0.075% among 410,000; note: nearly all actives have a fitted effect of over 55% in size
Target sequence (Q03431 whole entry, looked up): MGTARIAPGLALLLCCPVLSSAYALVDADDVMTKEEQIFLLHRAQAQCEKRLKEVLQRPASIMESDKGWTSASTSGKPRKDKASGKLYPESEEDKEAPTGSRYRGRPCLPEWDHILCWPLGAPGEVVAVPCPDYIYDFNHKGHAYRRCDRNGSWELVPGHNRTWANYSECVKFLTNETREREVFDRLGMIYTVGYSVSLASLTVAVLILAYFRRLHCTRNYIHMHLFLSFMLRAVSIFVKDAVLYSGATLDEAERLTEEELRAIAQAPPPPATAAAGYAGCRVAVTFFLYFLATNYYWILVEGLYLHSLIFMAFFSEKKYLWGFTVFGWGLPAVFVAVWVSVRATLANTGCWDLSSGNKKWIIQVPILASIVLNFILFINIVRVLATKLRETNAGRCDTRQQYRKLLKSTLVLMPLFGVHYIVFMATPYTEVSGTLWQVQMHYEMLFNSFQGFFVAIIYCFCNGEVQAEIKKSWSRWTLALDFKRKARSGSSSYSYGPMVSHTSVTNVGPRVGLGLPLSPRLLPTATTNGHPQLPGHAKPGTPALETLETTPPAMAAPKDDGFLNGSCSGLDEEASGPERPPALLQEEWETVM
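HEK-293-derived GP2 cells expressing PTHR1 and a GloSensor cAMP reporter, 3,000/well, plated overnight, given luciferin plus IBMX (each 0.5 mM as added) for 1 h at 37 °C, then compound for 1 h at 37 °C. Luminescence was read after 15 min at room temperature.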
HEK293 tox = cytotoxicity in counter-screen for GLP-1R inverse agonists; HEK293 cAMP-luciferase reporter cells, luminescence, 24 h; Potency, µM (series often up to 38.3 µM), usual class: inhibitors; hit rate 0.13% among 410,000; AID 624418;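 note: loss of luciferase light is scored as toxicity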
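Seeding density was 200 cells/uL; after overnight-length (12 h) culture, 23 nL compounds went on for 24 h at 37 °C. Readout used a luciferase detection reagent, luminescence taken after 12 min at room temperature.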
GLP-1R inv ag = inverse agonists of human GLP-1 receptor | P43220 | HEK293 GLP-1R CRE-luciferase, luminescence, 24 h; GLP-1R form is constitutively active | Potency, µM (top dose mostly 38.3 µM), most hits filed as inhibitors | hit rate 1.6% among 410,000 | AID 624417; note: nearly all actives have a fitted effect of over 55% in size
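HEK293 cells stably co-expressing a cAMP-responsive luciferase reporter and constitutively active GLP-1R were seeded, incubated 12 h, then exposed to compounds for 24 h at 37 C. Luminescence was read 12 min after detection reagent; inverse agonists lower signal.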
GLP-1R agonist = agonists of human GLP-1 receptor; P43220; Potency, µM (series often up to 45.6 µM), actives largely listed as activators; AID 624172; HEK293 GLP-1R CRE-luciferase, luminescence, 4-6 h; cells express a hypersensitive GLP-1R form; hit rate 0.007% among 380,000
Each line names hits and unclear results; the compound was inactive in the other large screens. Calls come from the whole dose curve; as a rule, active = well fitted curve in the direction sought with a large enough effect; inconclusive = small, poorly fitted or top-dose-only effect, or another doubt; inactive = no such curve, though single readings can be large; an effect the other way counts as inactive or inconclusive.

Cc1cc(/C=N/NC(N)=S)c(C)n1-c1cccc(Cl)c1	HEK293 tox inconclusive, GLP-1R inv ag inconclusive
CC(C)(C)n1nnnc1C(c1cccs1)N(Cc1ccc(Cl)cc1)CC1CCCO1 (stereo unspecified)	GLP-1R inv ag 5µM
Cc1ccc(NS(=O)(=O)c2cccc(C(=O)NCC3(N(C)C)CCCCC3)c2)cc1	GLP-1R inv ag inconclusive
O=C(NCC(=O)N1CCN(C(c2ccccc2)c2ccccc2)CC1)c1ccccc1F	GLP-1R inv ag 8.91µM
Cc1ccc(Cn2c(CNS(=O)(=O)c3ccc(C(C)(C)C)cc3)nc3cccnc32)cc1	GLP-1R inv ag inconclusive (no result: GLP-1R agonist)
Clc1ccc(CNc2nc(CN3CCOCC3)nc3scc(-c4ccccc4)c23)cc1	HEK293 tox inconclusive, GLP-1R inv ag 3.2µM
CCOC(=O)c1ccc(NC(=O)CC(=O)Nc2ccc3nc4n(c(=O)c3c2)CCCCC4)cc1	none (no result: GLP-1R agonist)
COc1ccc(NC(=O)CN(Cc2ccccc2)S(=O)(=O)c2ccc3nc(C)sc3c2)cc1	PTHR1 ag inconclusive (no result: GLP-1R agonist)
Cn1cc(S(=O)(=O)c2ccccc2)c(=O)c2cc(F)c(N3CCN(c4ccc(F)cc4)CC3)cc21	PTHR1 ag 61µM (no result: GLP-1R agonist)
O=C(Nc1cnn(Cc2ccc(F)cc2)c1)C(c1ccccc1)c1ccccc1	GLP-1R inv ag 4.5µM
NC(=S)N/N=C\c1ccccc1OCc1ccccc1	HEK293 tox inconclusive, GLP-1R inv ag 5.62µM
COc1ccc(-c2nc(Cn3c(SCc4ccc(C)cc4)nc4cccnc43)c(C)o2)cc1OC	GLP-1R inv ag 10µM (no result: GLP-1R agonist)
COc1cc2c(=O)n(Cc3ccccc3)c(=O)n(CC(=O)Nc3cc(C(F)(F)F)ccc3Cl)c2cc1OC	none (no result: GLP-1R agonist)
CCN1C(=O)[C@H]2[C@@H](c3ccc(OC)cc3)N[C@]3(CCCN(Cc4ccc(C(F)(F)F)cc4)C3=O)[C@H]2C1=O	none
Cc1cc(C)c(N2CCN(S(=O)(=O)N3CCCCCC3)CC2)c(C)c1	GLP-1R inv ag 10µM
CCOC(=O)Nc1ccc2c(c1)N(CCCN(C)C)c1ccccc1CC2	GLP-1R inv ag 13µM
COC(=O)c1c(-c2cccs2)csc1NC(=O)COc1ccc(C(C)(C)C)cc1	GLP-1R inv ag inconclusive (no result: GLP-1R agonist)
COc1ccccc1N(C)S(=O)(=O)c1ccc(Cl)c(C(=O)NNC(=O)c2ccccc2O)c1	GLP-1R inv ag 11µM
CCc1ccc(OC(C)C(=O)Nc2c(C(=O)c3ccccc3)oc3ccccc23)cc1 (stereo unspecified)	none
C=CCOC(=O)C1=C(C)NC(C)=C(C(=O)OCC=C)C1/C=C/c1ccccc1	GLP-1R inv ag 5µM
Clc1ccc(-c2csc3ncnc(NCCN4CCOCC4)c23)cc1	GLP-1R inv ag 3.2µM
CCOc1ccc(N(C(=O)CC(C)C)S(=O)(=O)c2ccc3c(c2)oc(=O)n3C)cc1	GLP-1R inv ag inconclusive (no result: GLP-1R agonist)
COc1ccc(C(CCN2CCOCC2)c2c(O)cc(OC)cc2OC)cc1 (stereo unspecified)	none
COc1ccc(C2=NS(=O)(=O)N(C)C(C(=O)Nc3ccc(OC(F)(F)F)cc3)=C2)cc1	GLP-1R inv ag inconclusive (no result: GLP-1R agonist)
COc1ccc(-c2cc(C(=O)Oc3ccccc3)c3cc(C)ccc3n2)cc1	GLP-1R inv ag inconclusive (no result: GLP-1R agonist)
CC(=O)Nc1ccc(NC(=O)c2ccc(-c3c(C)noc3C)c3ccoc23)cc1	none
Oc1ccccc1/C=N/NC(=S)NC1CC2C=CC1C2 (stereo unspecified)	GLP-1R inv ag 7.9µM, GLP-1R agonist inconclusive
Cc1c(C(=O)N(Cc2ccccc2Cl)C2CCS(=O)(=O)C2)oc2ccccc12 (stereo unspecified)	GLP-1R inv ag 10µM
CCN(Cc1ccccc1)S(=O)(=O)c1ccc(C(=O)N(CCCN(C)C)c2nc3ccc(F)cc3s2)cc1	HEK293 tox inconclusive, GLP-1R inv ag 5.6µM
COc1ccc(S(=O)(=O)N2CCCCCC2)cc1N(C)S(=O)(=O)c1ccc(Cl)cc1	GLP-1R inv ag 10µM
Cc1cc(-c2nc3ccccc3s2)ccc1N	GLP-1R inv ag 7.9µM
NS(=O)(=O)c1ccc(CNC(=O)C2(c3ccc(Cl)cc3)CC2)cc1	none
CCC(=O)c1ccc(OCC(=O)Nc2cccc(S(=O)(=O)N(C)c3ccccc3)c2)cc1	GLP-1R inv ag inconclusive
CCCSc1nc(C)cc(C)c1S(=O)(=O)c1ccccc1C	GLP-1R inv ag 8.9µM
Cc1cc(OCC(=O)NC2CC(C)(C)NC(C)(C)C2)c(C)cc1Br	GLP-1R inv ag 4.47µM
COc1ccccc1Nc1nc(-c2ccc(F)cc2)c2c(n1)-c1ccccc1OC2	none (no result: GLP-1R agonist)
Cc1ccc(Cl)cc1N1CCN(C(=O)COc2ccc3c(c2)CCC3)CC1	GLP-1R inv ag 10µM
O=C(NCC(c1cccnc1)N1CCc2ccccc2C1)c1ccc(F)c(F)c1 (stereo unspecified)	none (no result: GLP-1R agonist)
CCOc1ccc(C2C(=O)N(C3CCCCCC3)CC(=O)N2Cc2ccccc2)cc1OC (stereo unspecified)	none (no result: GLP-1R agonist)
COc1ccc(C(=O)N2CCc3cc(OC)c(OC)cc3C2COc2ccccc2OC)cc1 (stereo unspecified)	none
CC1(C(=O)Nc2ccc(Cl)c(Cl)c2)CCN1C(=O)CC1CCCC1 (stereo unspecified)	GLP-1R inv ag 14.1µM
N=c1c2c(-c3ccccc3)c(-c3ccccc3)n(Cc3ccco3)c2ncn1Cc1ccco1	HEK293 tox inconclusive, GLP-1R inv ag 8.9µM
O=C(CN1CCN(S(=O)(=O)N2CCCCC2)CC1)Nc1cc(Cl)cc(Cl)c1	GLP-1R inv ag inconclusive
CN(C)CCNC(C(=O)Nc1cc(Cl)cc(Cl)c1)c1ccccc1 (stereo unspecified)	GLP-1R inv ag inconclusive
CCNc1nc(NCC)nc(OCCOC(=O)c2ccccc2)n1	none
CCCc1cnc2c(c1SCC(=O)Nc1ccc(C)c(Cl)c1)c(=O)n(C)c(=O)n2C	none (no result: GLP-1R agonist)
N#Cc1c(NC(=O)c2ccccc2Cl)n(Cc2ccccc2)c2nc3ccccc3nc12	GLP-1R inv ag inconclusive
O=C(COc1cccc(OC(F)F)c1)Nc1ccc(SC(F)F)cc1	GLP-1R inv ag 10µM
COc1ccc(S(=O)(=O)N2CCCCCC2)cc1C(=O)N(C)Cc1ccc(F)cc1	GLP-1R inv ag inconclusive
O=C(c1ccc(Br)cc1)c1cc([N+](=O)[O-])ccc1N1CCOCC1	HEK293 tox inconclusive, GLP-1R inv ag 1.4µM
CCOC(=O)c1ccc(NC(=O)C2Cc3ccccc3C(=O)O2)cc1 (stereo unspecified)	none (no result: GLP-1R agonist)
CCc1nc2nc(C)cc(Nc3cc(Cl)ccc3C)n2n1	none (no result: GLP-1R agonist)
CCc1cc(-c2cnnn2CCc2c[nH]c3ccccc23)ccc1-c1cn(CC(C)C)nn1	none
COc1ccc(CNC(=O)c2cc3cccc4c3n2CC(C)S4)c(OC)c1 (stereo unspecified)	GLP-1R inv ag 7.94µM (no result: GLP-1R agonist)
Cc1cc(C)c2nc(N(CCCN(C)C)C(=O)c3ccc(S(=O)(=O)N4CCCCCC4)cc3)sc2c1	HEK293 tox inconclusive, GLP-1R inv ag 12.6µM
COc1ccc(C(=O)c2ccc(Br)cc2)c2ccccc12	GLP-1R inv ag inconclusive
